Experimental data taken from PubChem BioAssay AID602393 (Broad Institute, 2012).
Hit rate of the full screen: of about 350,000 compounds, about 7,000 (2%) were called active. Many of the other results were omitted from the sample, so actives are more common in it than they were. Values without a mark were called inactive. Cut-off read from the data, not from the text of the source: active = activation above about 40%; inconclusive = no clear call, values can overlap the other calls; inactive = below that.

Assay: raisers of Bmi1 knock-in reporter signal – mouse ES cells, Bmi1 luciferase knock-in, single point, esBAF inhibitor project, primary screen (AID 602393);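 note: 0% = median of the plate's neutral control wells and 100% = double that signal; a rise in the Bmi1 reporter signal indicates esBAF inhibition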
Settings: 24 h, at 12.5 µM, stronger effect = higher value, 100% = twice the neutral-well signal

Compound	reporter increase
COc1ccc(C2CC(=O)NC(=O)C2)cc1	-4.89%
COc1cccc(NC(=O)Nc2ccc3c(c2)C(=O)N(C)[C@@H]2CC[C@@H](CC(=O)NCCc4ccccc4)O[C@H]2CO3)c1	4.83%
COc1cccc(-c2cn(CC[C@@H]3CC[C@@H](NC(C)=O)[C@@H](CO)O3)nn2)c1	-4.15%
COc1ccc(-n2c(SC)nc(O)cc2=O)cc1	-1.49%
COc1ccc(CCNC(=O)c2c(C)nn(-c3ccccc3)c2Cl)cc1	-5.69%
Cc1ccc(C(=O)Nc2ncccc2C)cc1S(=O)(=O)N1CCOCC1	3.68%
O=C(O)CC1=C(Nc2ccccc2)C(=O)N(c2ccccc2)C1c1ccc(Cl)cc1 (stereo not given)	49.1% (active)
Cc1ccc(-c2noc(CNC(=O)c3ccoc3C)n2)cc1	1.49%
O=C(C[C@@H]1C=C[C@@H](NC(=O)c2ccc3c(c2)OCO3)[C@H](CO)O1)NC1Cc2ccccc2C1	4.12%
COc1cccc(-c2noc(C3CCCN(C(=O)c4ccc(F)cc4)C3)n2)c1 (stereo not given)	5.64%
O=C(N/N=C/c1cccc(Br)c1)c1ccc(N2CCCC2=O)cc1	7.79%
Cc1ccc(S(=O)(=O)Oc2ccc(/C=N/NC(=O)c3ccncc3)cc2)cc1	4.2%
O=C(OCC(O)C(O)COC(=O)c1ccccc1)c1ccccc1 (stereo not given)	-4.1%
COc1ccccc1-c1cnc2c(c1)C(=O)N([C@H](C)CO)C[C@H](C)[C@@H](CN(C)C(=O)CC1CC1)O2	-6.49%
C[C@H]1CCCCO[C@@H](CN(C)Cc2ccncc2)[C@@H](C)CN([C@@H](C)CO)C(=O)c2cc(NC(=O)Nc3ccc(F)cc3)ccc2O1	-1.97%
O=C(Nc1ccccc1C(=O)Nc1ccncc1)c1ccc([N+](=O)[O-])cc1	-2.66%
CCOC(=O)c1[nH]c2ccc(C)cc2c1N=C(C)N(C)C	1.77%
NNC(=O)C1CCCn2c1nc1sc3c(c1c2=O)CCCC3 (stereo not given)	2.26%
Cc1cc(NC(=O)COc2ccccc2C#N)no1	70% (active)
O=C(c1ccccc1)N1CC[C@H]2[C@H](CO)Nc3ccc(-c4ccc(F)cc4)cc3[C@H]21	-5.91%

Compound	reporter increase
C[C@H]1CCCCO[C@@H](CN(C)Cc2ccc3c(c2)OCO3)[C@@H](C)CN([C@@H](C)CO)C(=O)c2cc(NS(=O)(=O)c3ccc(F)cc3)ccc2O1	3.56%
COc1ccc(S(=O)(=O)N(C)C[C@H]2Oc3ccc(NC(=O)Nc4c(C)noc4C)cc3C(=O)N([C@@H](C)CO)C[C@@H]2C)cc1	-2.46%
C[C@@H]1CN([C@@H](C)CO)C(=O)c2cc(NS(=O)(=O)c3ccccc3)ccc2O[C@@H](C)CCCCO[C@H]1CN(C)S(=O)(=O)c1cccs1	-5.79%
CCCNC(=O)N1C[C@H]2[C@@H](c3ccccc31)[C@@H](CO)N2C(=O)NCCC	-2.97%
CO[C@@H]1CN(C)C(=O)c2cc(NC(=O)c3ccc4c(c3)OCO4)ccc2OC[C@H](C)N(CCC(F)(F)F)C[C@H]1C	1.54%
OC(c1ccccc1)c1nc(-c2cnc3ccccc3c2)cs1 (stereo not given)	50.7% (active)
COC(=O)/C(=C1\Oc2ccc(C(C)(C)C)cc2S1)C(F)(F)F	53.4% (active)
C[C@H](CO)N1C[C@H](C)[C@H](CN(C)C(=O)Nc2ccc(C(F)(F)F)cc2)Oc2ccc(NS(=O)(=O)c3ccccc3)cc2CC1=O	-4.41%
Cc1ccc(-n2ncc3c(Nc4cccc(C(=O)O)c4)ncnc32)cc1	57.1% (active)
COc1ccc(N(CCC(=O)NCCc2ccccc2)S(=O)(=O)c2ccc(C)cc2C)cc1	77.9% (active)
C[C@@H]1CN([C@@H](C)CO)C(=O)Cc2cc(NC(=O)Nc3cccc4ccccc34)ccc2O[C@@H]1CN(C)CC1CCCCC1	-7.15%
O=C(Nc1cccc2ccccc12)c1onc2c1CCCC2	68.2% (active)
COc1cccc(OCc2cc(C(=O)N3CCN(C(=O)c4ccco4)CC3)no2)c1	70.2% (active)
O=C(Nc1nnc(C2CC2)s1)C1=NN(C2CCS(=O)(=O)C2)C(=O)CC1 (stereo not given)	4.96%
N/C(=N\OC(=O)c1ccc2c(c1)OCO2)c1ccc(Br)cc1	18.6%
CC(C)CC#Cc1cnc2c(c1)C(=O)N([C@H](C)CO)C[C@H](C)[C@@H](CN(C)C(=O)Cc1cccnc1)O2	-2.07%
Cc1ccccc1C(=O)Nc1ccccc1Sc1ccccc1	-8.84%
C[C@@H]1CN([C@@H](C)CO)S(=O)(=O)c2ccc(C#Cc3cccnc3)cc2O[C@@H]1CN(C)C	-4.81%
Cn1c(=NC(=O)c2ccco2)sc2cccc(F)c21	29%
C[C@@H]1CN([C@@H](C)CO)C(=O)c2cc(NC(=O)Nc3cccc4ccccc34)ccc2O[C@@H](C)CCCCO[C@@H]1CN(C)S(=O)(=O)c1ccc(Cl)cc1	2.17%
